# Source: the supplement of paper PMC3616981
# ± gives the standard deviation of the averaged measurements.
# Compound: CC(C)c1cccc(C(C)C)c1N1C(=O)c2ccc(O)cc2C1=O
# Assay: reporter fold induction vs vehicle; higher = higher reporter activity
# Conditions: 0.091 µM
# How it was run: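 Reporter activity is expressed as fold induction over vehicle. The multiplexed cellular biosensor system combined 48 cis response-element constructs and 25 trans nuclear-receptor transcription factor constructs with homogeneous detection. Chemicals from ToxCast Phase II were tested at 8 concentrations spanning 0.091–200 µM, and replicates were averaged where present.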
# 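Throughout, for BioMAP readout fold decrease vs vehicle (vehicle/treated): Co-cultures of keratinocytes, bronchial epithelial and smooth muscle cells, fibroblasts, HUVECs and PBMCs under stimuli like LPS, TNF-α, IFN-γ, IL-1β, TGF-β or EGF, SRB reflecting cytotoxicity.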
row,Target,reporter fold induction
1,STAT3_CIS,1.05
2,NFI_CIS,1.01
3,M_06_TRANS,0.964
4,ERRa_TRANS,1.21
5,CRE_CIS,1.08
6,NURR1_TRANS,1.09

# Same assay, conditions: 0.274 µM
row,Target,reporter fold induction
1,STAT3_CIS,1
2,NFI_CIS,0.966
3,M_06_TRANS,1.01
4,ERRa_TRANS,0.853
5,CRE_CIS,1.03
6,NURR1_TRANS,1.26

# Same assay, conditions: 0.823 µM
row,Target,reporter fold induction
1,STAT3_CIS,0.995
2,NFI_CIS,1.05
3,M_06_TRANS,0.995
4,ERRa_TRANS,1.02
5,CRE_CIS,1.01
6,NURR1_TRANS,1.01

# Same assay, conditions: 2.469 µM
row,Target,reporter fold induction
1,STAT3_CIS,0.975
2,NFI_CIS,0.998
3,M_06_TRANS,1.01
4,ERRa_TRANS,1.39
5,CRE_CIS,0.951
6,NURR1_TRANS,1.05

# Same assay, conditions: 7.407 µM
row,Target,reporter fold induction
1,STAT3_CIS,0.977
2,NFI_CIS,1.02
3,M_06_TRANS,1.01
4,ERRa_TRANS,1.37
5,CRE_CIS,1.11
6,NURR1_TRANS,1.08

# Same assay, conditions: 22.22 µM
row,Target,reporter fold induction
1,STAT3_CIS,1.15
2,NFI_CIS,0.921
3,M_06_TRANS,1
4,ERRa_TRANS,0.823
5,CRE_CIS,1.17
6,NURR1_TRANS,0.976

# Same assay, conditions: 66.67 µM
row,Target,reporter fold induction
1,STAT3_CIS,1.02
2,NFI_CIS,1.41
3,M_06_TRANS,0.996
4,ERRa_TRANS,0.836
5,CRE_CIS,2.03
6,NURR1_TRANS,0.934

# Same assay, conditions: 200 µM
row,Target,reporter fold induction
1,STAT3_CIS,0.913
2,NFI_CIS,1.66
3,M_06_TRANS,0.992
4,ERRa_TRANS,0.339
5,CRE_CIS,3.21
6,NURR1_TRANS,1.2

# Compound: CC(C)c1cccc(C(C)C)c1N1C(=O)c2ccc(O)cc2C1=O
# Assay: BioMAP readout fold decrease vs vehicle (vehicle/treated); higher = stronger decrease of the readout vs vehicle (values <1 mean increase)
# Conditions: 1.48 µM
# Description: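 BioSeek BioMAP human primary cell (co-)culture systems (3C, 4H, LPS, SAg, BE3C, CASM3C, hDFCGF, KF3CT) treated with 5HPP-33 at 1.48, 4.44, 13.3 and 40 µM. Read-outs are protein levels by ELISA, proliferation and SRB total protein. Duplicate rows per assay are averaged as replicates. Tested in ToxCast Phase II for this study; exposure time not stated.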
row,Target,BioMAP readout fold decrease
1,3C_MIG,1.004 ± 0.0083
2,LPS_TNFa,0.955 ± 0.077
3,BE3C_MMP1,1.073 ± 0.0092
4,hDFCGF_TIMP1,0.847 ± 0.061
5,hDFCGF_Proliferation,1.22 ± 0.13
6,CASM3C_Thrombomodulin,0.989 ± 0.031
7,KF3CT_MCP1,1.03 ± 0.041
8,CASM3C_LDLR,1.1 ± 0.017
9,LPS_IL1a,0.781 ± 0.039
10,LPS_CD40,1.33 ± 0.17
11,4H_MCP1,1.01 ± 0.026
12,CASM3C_IL6,0.923 ± 0.002
13,CASM3C_SRB,1.022 ± 0.0094
14,CASM3C_MCSF,1.06 ± 0.033
15,4H_SRB,1.05 ± 0.014
16,KF3CT_SRB,1.012 ± 0.0046
17,CASM3C_TissueFactor,1.0008 ± 0.00028
18,hDFCGF_SRB,1 ± 0.034
19,LPS_Eselectin,1.07 ± 0.019
20,3C_VCAM1,1.05 ± 0.029
21,KF3CT_MMP9,0.991 ± 0.0099
22,SAg_IL8,1.12 ± 0.039
23,LPS_MCSF,1.081 ± 0.0067
24,BE3C_TGFb1,1.05 ± 0.079
25,LPS_PGE2,0.966 ± 0.071
